Hit rate of the full screen: of about 4,100 compounds, about 1,600 (39%) were called active. Roughly 25% stayed inconclusive and do not appear here. Calls come from the whole dose curve; as a rule, active = well fitted inhibition curve with a large enough effect; inconclusive = small, poorly fitted or top-dose-only effect; inactive = no such curve, though single readings can be large or run the other way. The list shows a part of the results.
Assay: qHTS Validation assay for Inhibitors of Plasmodium falciparum Dd2 growth in vitro; note: nearly all actives have a fitted effect of over 70% in size
Conditions: P. falciparum Dd2 in RBCs, SYBR Green growth, 72 h; series mostly up to 28.7 µM
Procedure, shortened: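 P. falciparum Dd2-infected red blood cells (2.5% hematocrit, 0.3% parasitemia) grown 72 h at 37 °C under 5% O2 with compounds in a titration, 29 uM to 0.5 nM final. Growth read as SYBR Green-1 fluorescence after ~16 h lysis; artesunate 300 nM as positive control.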
Potency is the fitted concentration of half-maximal effect.

Potency, inactive:
CCCc1noc(-c2ccn3c(CNC(=O)c4ccc(OC)cc4)nnc3c2)n1
CC(=O)N1CCC(Cc2ncc(C)n2CC2CC2)C1 (configuration not stated)
CC1(C)[C@H]2CC[C@@H](CNC(=O)c3cccc4[nH]ccc34)[C@@H]1C2
COc1ccc(S(=O)(=O)N2CCCC(Cc3noc(-c4ccncc4)n3)C2)cc1 (configuration not stated)
COc1cccc(CCC(=O)NC2CCN(C(=O)c3cc4c(=O)[nH]c(C)cn4n3)CC2)c1
Fc1cc(F)cc(CNc2ncncc2-c2nc(-c3ccccc3)no2)c1
Cc1cc(C(=O)Nc2cc(C)n(Cc3ccc(Cl)cc3)n2)no1
Cc1cc(C)c(S(=O)(=O)Nc2cc(-c3cn4ccccc4n3)ccc2C)cc1C
O=C(c1cc2cc(Br)ccc2[nH]1)N1CCc2ccccc21
COCCN1C(=O)CS(=O)(=O)C12CCN(C(=O)C1(c3ccccc3)CC1)CC2
CN(C(=O)Cn1c(=O)n(Cc2ccc(C(=O)NCc3ccc4c(c3)OCO4)cc2)c(=O)c2ccccc21)c1ccccc1
O=C(c1ccccc1F)N1CCCC2(C1)C(=NC1CCCC1)NC(=O)N2c1cc(F)cc(F)c1 (configuration not stated)
COC(=O)C1=C(C)Nc2nnnn2C1c1ccccc1Cl (configuration not stated)
Cc1ccc2nc(-c3sc4nc(C)ccc4c3N)[nH]c2c1
Cc1ccc(-n2nc3c(=O)n(CCCC(=O)NCc4ccccc4F)nc(C)c3c2C)cc1

Potency, active:
O=C1NC(=NC2CCCC2)C2(CCN(Cc3ccc(F)cc3)C2)N1c1cc(F)cc(F)c1 (configuration not stated) 10.6 µM
O=C1NCN(c2ccccc2)C12CCN(CCCC(c1ccc(F)cc1)c1ccc(F)cc1)CC2 5.31 µM
Cc1ccc(CN2CCC(CNC(=O)c3cnn(-c4ccc(C)cc4)c3C3CCN(C(=O)OC(C)(C)C)CC3)CC2)cc1 8.41 µM
CC(C)C(=O)NC(c1ccc([N+](=O)[O-])cc1)c1c(O)ccc2ccccc12 (configuration not stated) 13.3 µM
Cc1ccc(C)c(N=Nc2nc3ccccc3n2C)c1 0.299 µM
CCN1CCN(c2cc(C)c3cc(NC(=O)c4cc(OC)cc(OC)c4)ccc3n2)CC1 3.35 µM
CC1(C)Cc2c(c(N3CCOCC3)nc3snc(Br)c23)CO1 0.299 µM
Oc1ccccc1CN1CCCC(N2CCN(c3cccc(C(F)(F)F)c3)CC2)C1 (configuration not stated) 1.33 µM
CCc1cc2c(=O)c(-c3cnn(-c4ccccc4)c3)c(C)oc2c(CN2CCCCC2)c1O 1.33 µM
NC1=NC[C@@H](Cc2ccc(O)cc2)N1CCCCC1CCCCC1 4.73 µM
CCN(CC)CCCNC(=O)c1ccc2c(c1)N(Cc1c(F)cccc1Cl)C(=O)c1ccccc1S2 0.944 µM
CCOC(=O)c1sc2nc3c(SCCC#N)cc(C(=O)c4cc(F)ccc4O)cn3c(=O)c2c1C 1.68 µM
